These results are taken from PubChem BioAssay (EPA / NIEHS).

Assay [1] can be described thus: CCTE_Harrill_HTTr_Viability_MCF7: CCTE's 6-hour Cell Viability Assessment for the High-Throughput Transcriptomics (HTTr) Platform, in MCF-7 cells cultured in DMEM + 10% fetal bovine serum, Harrill Lab (AID 2284010). Put shortly:
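Eight-point concentration series, six-hour exposure. Propidium iodide exclusion imaged to assess membrane integrity as a cytotoxicity readout; bidirectional fitting was done with DMSO as negative control and activity baseline.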

Assay [2] in a line: CCTE_Harrill_HTTr_Apoptosis_MCF7: CCTE's 6-hour Apoptosis Assessment for the High-Throughput Transcriptomics (HTTr) Platform, in MCF-7 cells cultured in DMEM + 10% fetal bovine serum, Harrill Lab (AID 2284011). Put shortly:
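MCF-7 cells in DMEM + 10% FBS exposed 6 h to chemicals over an eight-point dilution series. Caspase-3/7 activation imaged by high-content CellEvent Green staining; fitted bidirectionally versus DMSO.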

Assay [3] is described as follows: CCTE_Shafer_MEA_acute_spike_number: CCTE's Neural Acute Assay for Total Number of Spikes, Shafer Lab (AID 2284008).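 As to AC50: curve fitted for decrease in spike count so AC50 reflects inhibitors.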 Summed up: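 Rat primary cortical neurons on 48-well MEA plates, DIV 13 or 15, at 37 C. 40 min baseline then 40 min with compound (0.03-40 uM); spikes detected at 8x rms noise, expressed as percent change from baseline.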
Assay [4] in a line: CCTE_Shafer_MEA_acute_firing_rate_mean: CCTE's Neural Acute Assay for Mean Firing Rate, Shafer Lab (AID 2284009).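 Also: analyzed for loss of signal so actives lower firing rate relative to DMSO.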 Summed up: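 Spontaneous spiking of primary rat cortical networks, DIV 13/15, 37 C. Compound 0.03-40 uM, n ≥3 wells; 40 min baseline vs 40 min treated. Endpoint fitted in loss-of-signal direction against DMSO.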
The nature of assay [5]: CCTE_Shafer_MEA_acute_burst_number: CCTE's Neural Acute Assay for Single-Electrode Bursts, Shafer Lab (AID 2284013). Summed up: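 Burst totals were derived with adaptive spike detection (8x rms threshold) on filtered signals from rat cortical cultures; change relative to pre-treatment baseline after 40-min compound exposure (0.03-40 uM) was fitted in the negative direction against DMSO.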

Assay [6] is described as follows: CCTE_Shafer_MEA_acute_burst_duration_mean: CCTE's Neural Acute Assay for Mean Burst Duration, Shafer Lab (AID 2284014).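 Also: hits are decreases in mean burst duration relative to DMSO controls.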 Put shortly: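 Acute exposure of mature rat cortical networks (DIV 13 or 15) grown on microelectrode arrays to 0.03-40 uM compound. Mean burst duration compared with the 40-min pre-dose baseline over a 40-min post-dose recording at 37 C.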
A short description of assay [7]: CCTE_Shafer_MEA_acute_per_burst_spike_number_mean: CCTE's Neural Acute Assay for Average Number of Spikes Per Burst, Shafer Lab (AID 2284015).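 Also: hits are decreases in mean spikes per burst versus baseline.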 Put shortly: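 Percent change in mean spikes per single-electrode burst is compared between a 40 min baseline and a 40 min recording with compound (0.03-40 uM). Cultures were rat cortical neurons on MEA plates at DIV 13 or 15, recorded at 37 C, with DMSO as the negative control.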

The nature of assay [8]: CCTE_Shafer_MEA_acute_burst_percentage_mean: CCTE's Neural Acute Assay for Percentage of Spikes in a Burst, Shafer Lab (AID 2284017).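 As to AC50: curve fitted for loss of signal so potency reflects decreased burst percentage.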 Summed up:
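Well-level mean burst percentage from a 40-min recording after compound (0.03-40 uM) expressed as percent change from a 40-min baseline at 37C. Cultures: primary rat cortical neurons on MEA, dosed on DIV 13 or 15; fitted downward relative to DMSO.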

Assay [9] is described as follows: CCTE_Shafer_MEA_acute_burst_percentage_std: CCTE's Neural Acute Assay for Standard Deviation of Burst Percentage, Shafer Lab (AID 2284018).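 Also: fitted in the negative direction so actives lower burst percentage SD.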 Summed up: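 Primary rat cortical neurons on 16-electrode MEA wells were recorded 40 min at baseline (DIV 13 or 15), then 40 min after compound (0.03-40 uM), at 37 C. Well value is SD across electrodes of spikes-in-bursts/total spikes; endpoint is percent change, DMSO-referenced.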

Assay [10] is described as follows: CCTE_Shafer_MEA_acute_per_network_burst_spike_number_mean: CCTE's Neural Acute Assay for Average Number of Spikes in a Network Burst, Shafer Lab (AID 2284019).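 As to AC50: curve fitted for loss of signal so actives reduce spikes per network burst.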 Put shortly:
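Acute exposure of rat primary cortical networks (DIV 13/15) on MEAs; adaptive spike detection at 8x rms noise, 37 C. Percent change in spikes per network burst after 40 min with compound (0.03-40 uM), negative direction vs DMSO.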

The nature of assay [11]: CCTE_Shafer_MEA_acute_per_network_burst_spike_number_std: CCTE's Neural Acute Assay for Standard Deviation of Number of Spikes in a Network Burst, Shafer Lab (AID 2284020).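 Also: fitted for decrease in spike-number SD versus DMSO so actives lower it.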 Summed up: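 Acute MEA exposure, rat cortical neurons, 0.03-40 uM. Per-well % change versus own baseline; DMSO as negative control.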
A short description of assay [12]: CCTE_Shafer_MEA_acute_per_network_burst_electrodes_number_mean: CCTE's Neural Acute Assay for Mean Number of Electrodes in a Network Burst, Shafer Lab (AID 2284021).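 Also: curves fitted for decreases only so hits reduce electrodes per burst.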 Summed up: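 Rat primary cortical neurons on 48-well MEAs, DIV 13 or 15, were treated at 0.03-40 uM. Spikes were detected at 8x rms noise and recorded at 37 C. The mean electrodes per network burst in a 40 min exposure recording was expressed as percent change from a 40 min baseline.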

The nature of assay [13]: CCTE_Shafer_MEA_acute_cross_correlation_area: CCTE's Neural Acute Assay for Area of Cross Correlation, Shafer Lab (AID 2284024).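 Also: curves fitted for loss of cross-correlation area so actives lower synchrony.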 Put shortly:
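Rat primary cortical neurons on 48-well MEA, DIV 13 or 15; compounds 0.03-40 uM. Baseline and post-exposure 40 min recordings at 37 C; percent change in area under pooled inter-electrode cross-correlation near zero lag, relative to DMSO.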

Assay [14] is described as follows: CCTE_Shafer_MEA_acute_cross_correlation_HWHM: CCTE's Neural Acute Assay for Cross Correlation at Half Width at Half Maximum, Shafer Lab (AID 2284026).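 Also: hits are a decrease in cross-correlogram half width relative to DMSO.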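 As to outcome: spontaneous network firing of rat primary cortical neurons on multiwell microelectrode arrays.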 Put shortly: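 Rat primary cortical neurons on 48-well MEA plates; 40-min baseline and 40-min post-exposure recordings at 37 C on DIV 13 or 15, compounds 0.03-40 uM. Spikes detected at 8x rms noise; percent change in cross-correlogram HWHM per well vs baseline.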

Assay [15] can be described thus: CCTE_Harrill_HTTr_CellCount_MCF7: CCTE's Cell Proliferation Assessment for the High-Throughput Transcriptomics (HTTr) Platform, Harrill Lab (AID 2284012; active = hit-call score of the fitted dose curve at least 0.9, where 1 is the maximum;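 also: intended direction is loss of nuclei count meaning fewer cells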). Put shortly: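 For this full-screen endpoint, MCF-7 cultures received eight compound dilutions for six hours. Well nuclei counts from Hoechst imaging were analyzed relative to DMSO.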

Results filed as inconclusive are left out. Calls of active or inactive are those of the source. The calls were made as follows, unless noted: active = hit-call score of the fitted dose curve at least 0.9, where 1 is the maximum; inactive = score below 0.9.

On to `CCCCC(CC)CO` (stereo unspecified), for which the outcome in assay [1] was inactive.

With `CCCCC(CC)COC(=O)CCCCCCCC(=O)OCC(CC)CCCC` (stereo unspecified), the result in assay [1] was inactive.

With `CCCCCCCCCCCCCCOS(=O)(=O)O`, the outcome in assay [1] and in [2] was inactive.

With `CC(COCC(C)OC(=O)c1ccccc1)OC(=O)c1ccccc1` (stereo unspecified), the outcome in assay [1] and in [2] was inactive.

For `CC(C)COC(=O)CCCCC(=O)OCC(C)C`, the call in [3], in [4], in assay [1], in [5], in assay [6] and in assay [7] was inactive. The compound was classed as inactive in assay [8], in assay [9], in [10], in assay [11], in assay [12] and in [13]. The result in assay [14] was inactive.

With `CN(C)CCCN1c2ccccc2Sc2ccc(Cl)cc21`, the result in assay [3], in assay [4], in assay [15], in assay [5], in assay [6] and in [7] was inactive. In addition, the result in assay [10], in [11] and in [12] was inactive. Further, the AC50 in assay [1] was 77.1 µM (active); in [8], 33.2 µM (active); in assay [9] it was 31.6 µM (active); in assay [14], 31.5 µM (active).

As for `O=C(NS(=O)(=O)/C=C/c1cccs1)c1ccc(F)cc1Br`, the outcome in assay [1] was inactive.

`CCCCCCCC(=O)OC`: the outcome in assay [1] and in assay [2] was inactive.

For the compound `CO[C@@H]1COCC[C@@H]1N[C@@H]1CC[C@@](C(=O)N2CCc3ncc(C(F)(F)F)cc3C2)(C(C)C)C1`, the outcome in [1] was inactive.

Turning to `CCCCCCC(CCCCCCCCCCC(=O)OCC(COC(C)=O)OC(C)=O)OC(C)=O` (stereo unspecified), the outcome in assay [1] was inactive.

As to `O=[Si]=O`, in assay [1], the result was inactive.

Regarding `O=C(O)c1[nH]n(-c2ccc(S(=O)(=O)O)cc2)c(=O)c1N=Nc1ccc(S(=O)(=O)O)cc1`, the result in assay [1] and in [2] was inactive.

Turning to `COc1ccc(OC(F)(F)F)cc1CN[C@H]1CCCN[C@H]1c1ccccc1`, the concentration at half-maximal activity (AC50) in [3] was 1.72 µM (active); in assay [4], 1.73 µM (active); in assay [5] it was 1.89 µM (active); in assay [7] it was 5 µM (active); in assay [8], 4.59 µM (active); in assay [9] it was 4.15 µM (active). For the same compound, the AC50 in [10] was 2.07 µM (active); in assay [11] it was 2.75 µM (active); in assay [14], 3.09 µM (active). Moreover, the outcome in assay [1], in assay [6], in [12] and in assay [13] was inactive.

Regarding `CC1(C)C(=O)NC(=O)N1CO`, the result in assay [1] and in assay [2] was inactive.

As to `O=Cc1ccccc1C=O`, the outcome in assay [1], in [2] and in [15] was inactive.

Consider `COc1ccc(C(=O)Nc2nc3ccccc3c(NCc3ccccc3)c2C#N)cc1`, for which the result in assay [1] was inactive.

On to `O=C1c2c(O)cccc2Cc2cccc(O)c21`, for which the result in assay [1], in [2] and in assay [15] was inactive.

`O=C1NC(=O)C(c2ccccc2)(c2ccccc2)N1`: the result in [1], in assay [2] and in assay [15] was inactive.

For the compound `CCc1nc(N)nc(N)c1-c1ccc(Cl)cc1`, the outcome in assay [1] and in assay [15] was inactive.

With `CC(=O)CC(c1ccccc1)c1c(O)c2ccccc2oc1=O` (stereo unspecified), the result in assay [1], in assay [2] and in assay [15] was inactive.

Turning to `CN(C)CCCN(C)CCCN(C)C`, the outcome in assay [1], in assay [2] and in assay [15] was inactive.

`CS(=O)(=O)c1ccc([C@@H](C[C@H]2CCC(=O)C2)C(=O)Nc2cnccn2)cc1Cl`: the result in assay [1] and in assay [15] was inactive.

`C=CCc1ccc(OC)c(OC)c1`: the outcome in assay [1], in [2] and in assay [15] was inactive.

On to `NC1CCCCC1`, for which the result in assay [1] and in assay [15] was inactive.

On to `C#CC(O)C(CC)CCCC` (stereo unspecified), for which the outcome in [1], in [2] and in assay [15] was inactive.

With `O=C1CCCCC1`, the result in assay [1] and in assay [15] was inactive.

On to `CCCCOC(=O)CCCCC(=O)OCCCC`, for which the result in assay [1] and in assay [15] was inactive.

`CC(=O)S[C@H](C(=O)N[C@H]1Cc2ccccc2[C@H]2CCC[C@@H](C(=O)O)N2C1=O)C(C)C`: the result in assay [1] and in [15] was inactive.

Take `Cn1cnc2c1c(=O)[nH]c(=O)n2C`: the result in [1], in assay [2] and in [15] was inactive.

In the case of `CC(=O)O`, the outcome in assay [1], in [2] and in [15] was inactive.

As for `COC(=O)CCC(=O)OC`, the result in assay [1] and in assay [15] was inactive.

With `CCOCCOCCO`, the result in [1], in assay [2] and in assay [15] was inactive.

Turning to `CC(=O)OC1CC(C)OC(C)O1` (stereo unspecified), the outcome in assay [1] and in [15] was inactive.

For the compound `CC(=O)[C@@]1(O)CC[C@H]2[C@@H]3CCC4=CC(=O)CC[C@]4(C)[C@H]3CC[C@@]21C`, the outcome in assay [1], in [2] and in assay [15] was inactive.

Take `CC(C)c1cccc(C(C)C)c1NC(=O)NS(=O)(=O)c1cc(C(C)(C)O)co1`: the outcome in [1], in [2] and in assay [15] was inactive.

On to `O=C(Oc1ccccc1)c1cccc(C(=O)Oc2ccccc2)c1`, for which the result in assay [1] and in assay [15] was inactive.

Turning to `Cc1cn([C@H]2C=C[C@@H](CO)O2)c(=O)[nH]c1=O`, the result in [1] and in assay [15] was inactive.

Consider `CCCCCCCCCC[N+](C)(C)[O-]`, for which the outcome in [1] and in assay [15] was inactive.

On to `Nc1nc(Cl)nc2c1ncn2[C@H]1C[C@H](O)[C@@H](CO)O1`, for which the result in assay [1], in [2] and in [15] was inactive.

Take `O=NO`: the outcome in assay [1], in assay [2] and in assay [15] was inactive.

With `CCC(C)N(C)C(=O)c1cc2ccccc2c(-c2ccccc2Cl)n1` (stereo unspecified), the result in assay [1], in [2] and in [15] was inactive.

On to `CCCC[C@H]1CN(CC2CCOCC2)C(=O)OC12CCN(C1(C)CCN(C(=O)c3c(C)ncnc3C)CC1)CC2`, for which the result in assay [1], in assay [2] and in [15] was inactive.

As for `C/C=C/C=C/C(=O)O`, the result in assay [1], in [2] and in assay [15] was inactive.

For `C=CCCCCCCCCCCCC`, the outcome in assay [1] and in [15] was inactive.

Turning to `O=C(O)c1cccnc1`, the result in assay [1], in [2] and in assay [15] was inactive.

In the case of `CC(C)(C)c1ccccc1`, the result in assay [1] and in [15] was inactive.

For orientation: AC50 means the concentration at which the activity in the assay is half-maximal.
